# Test results as given in PubChem BioAssay AID1745847 (National Center for Advancing Translational Sciences (NCATS), 2022).
# About 670 (32%) of roughly 2,100 compounds were called active. Another 50% or so got no clear call; they are omitted. This is one part of the list. A number with no mark means an inactive call. Calls follow the shape of the dose curve; as a rule, active = well fitted inhibition curve with a large enough effect; inconclusive = small, poorly fitted or top-dose-only effect; inactive = no such curve, though single readings can be large or run the other way.
# Experiment: CMV-Luciferase Counterscreen for Inhibitors of ATXN expression; also: nearly all actives have a fitted effect of over 55% in size
# Conditions: HEK-293 CMV-luciferase reporter, luminescence, 24 h; series mostly up to 57.5 µM
# From the text: PI: Daniel Scoles Ph.D. University of Utah School of Medicine, Salt Lake City, Utah MLPCN Grant: NS073009 Spinocerebellar ataxia type 2 (SCA2) is a multisystem neurodegenerative disease caused by a dominantly acting mutation leading to expansion of a polyQ domain in the ataxin-2 protein (ATXN2). SCA2 patients develop progressive ataxia and later lose function in other neuronal systems. Prominent parkinsonian signs develop in some patients. Like many neurodegenerative disorders, no symptomatic or disease-modifying treatments are known. The primary objective of the proposed research is to identify compounds inhibiting ATXN2 expression and to test them for efficacy in SCA2 mouse models. We have developed a cell-based assay paired with an in vivo mouse model using identical luciferase expression constructs. This approach takes advantage of an ATXN2-luciferase transgene, with the luciferase gene flanked by the upstream and downstream portions of the ATXN2 gene. Here we describe a 5-7 dose quantitative high thoroughput screen (qHTS) for compounds lowering ATXN2 expression. We screened the NIH Molecular Libraries Small Molecule Repository (MLSMR) and NCGC's mechanistically annotated (MIPE) and drug repurposing (NPC) collections of compounds for lowering expression of an ATXN2-luciferase reporter in HEK-293 cells. The assay is a multiplexed cell viability assay to ensure target reduction in the absence of cytotoxicity. Secondary qHTS assays included a CMV-luciferase reporter expressed in HEK-293 cells as well as a biochemical assay using recombinant luciferase to detect inhibitors of the reporter enzyme. Compounds that inhibit ATXN2 expression but is not cytotoxic were selected for confirmatory and secondary screens.
# PROTOCOL TABLE (as described by Inglese J, Shamu CE and Guy RK. 2007) SEQUENCE No. (e.g., 1, 2, 3, etc.); PARAMETER (e.g., Cells, Incubation, Reagent, etc.); VALUE; DESCRIPTION. 1; Cells; 4 uL; white, solid bottom, 1536-well Greiner assay plate. 2; Incubation; 2 hr; 37 degree C in 5% humidified CO2. 3; Compounds; 23 nL; Kalypsis pintool (Wako USA) equipped with a 1536-well pin head. 4; Incubation; 24 hr; 37 degree C in 5% humidfified CO2. 5; Reagent; 1 uL; Gly-Phe-7-Amino-4-trifluoromethylcoumarin. 6; Incubation; 30 min; 37 degree C in 5% humidfified CO2. 7; Detection; Fluorescence; Viewlux plate reader (PerkinElmer). 8; Reagent; 3 uL; SteadyGlo luciferase solution (Promega). 9; Incubation; 5 min; room temperature. 10; Detection; Luminescence; ViewLux plate reader (PerkinElmer). NOTES (numbers refer to Sequence numbers above) 1. HEK-293 cells expressing CMV-luciferase reporter (designated as SC cells) were suspended in phenol-red free DMEM and dispensed in assay plates using a Multidrop Combi dispenser (Thermo Fisher Scientific). 2. Assay plates were incubated. Evaporation was prevented by covering assay plates with metal lids containing holes to allow gas diffusion. 3. Compounds were added in a dose response manner with the final concentrations of 57, 11.4, 2.28, 0.46, 0.091, 0.018, 0.0037 uM. Vehicle-only plates, with DMSO being pin-transferred to columns 5-48, were inserted uniformly at the beginning and the end of each library to monitor and record any shifts in assay performance. 5. 125 uM Gly-Phe-7-Amino-4-trifluoromethylcoumarin (MP Biomedicals) working concentration was used at a final concentration of 25 uM. 7. To assess cell viability; the assay plates were read using the ViewLux high-throughput CCD imager (PerkinElmer), wherein single end-point fluorescence measurement was acquired (excitation 405/10; emission 540/25 nm). 8. Detection reagent SteadyGlo Luciferase (Promega) was added to the assay plate. 10. Luminescence is then measured on the ViewLux imager equipped with a clear emission filter using a 2 sec exposure. […]
# % is scaled to controls: 0 for no effect and ±100 for the full control effect; potency is read from the fitted curve at half-maximal effect.
Structure (SMILES),Potency,"activity change, negative = inhibition"
COc1ccc(C(=O)N/N=C/c2cc(Br)ccc2O)cc1OC,2.51 µM (active),–
O=C(Nc1c(Cl)cccc1Cl)Oc1cccc2cccnc12,10 µM (active),–
O=C(Nc1ccc2c(c1)CCC2)C1CCN(c2c3c(nc4ncnn24)CCC3)CC1,7.08 µM (active),–
CC(C)CCNC(=O)COc1cccc2c1OC(C)(C)C2,inactive,–
O=C(Nc1cccnc1)C1Cc2c(-c3ccc4c(c3)OCO4)ccnc2O1 (stereo not given),–,-23.6% [at 11.4 µM]
Cc1cc(C)c(S(=O)(=O)/N=C2\C=C(Nc3ccc(C(=O)O)cc3)C(=O)c3ccccc32)c(C)c1,1.58 µM (active),–
Cc1ccc(NC(=O)c2cnc(N3CCN(c4ccccn4)CC3)c3ccccc23)c(Br)c1,14.1 µM (active),–
NC(c1csc(Nc2nccc(C(F)(F)F)n2)n1)C1CCCCC1 (stereo not given),–,13.2% [at 11.4 µM]
COC(=O)c1c(NC(=O)c2ccc([N+](=O)[O-])o2)sc2c1CCN(C(C)C)C2,15.8 µM (active),–
CCOc1cc(C=C(C(=O)OC)C(=O)OC)ccc1OCc1ccc([N+](=O)[O-])cc1,25.1 µM (active),–
CCOc1ccc(OCC)c(NC(=O)Nc2ccc3c(c2)N(C)C(=O)CS3)c1,22.4 µM (active),–
Cc1ccnc(N2C(=O)c3cccc4c([N+](=O)[O-])ccc(c34)C2=O)c1,12.6 µM (active),–
Cc1[nH]n2c(=O)cc(C(C)(C)C)nc2c1-c1ccccc1,3.55 µM (active),–
Cc1ccc(/C=C2\SC(=S)N(CCCC(=O)Nc3cccnc3)C2=O)cc1,3.98 µM (active),–
CCCCN(C(=O)c1cccc2c(=O)c(C)c(-c3ccccc3)oc12)c1ccccc1,12.6 µM (active),–
Cc1cc(OCc2nc(N)nc(N)c2-c2ccc(Cl)c(Cl)c2)ccc1[N+](=O)[O-],0.316 µM (active),–
C=CCc1cccc(/C=N/NC(=O)C(C)Nc2ccc(C)cc2)c1O (stereo not given),10 µM (active),–
CCOc1ccc(-c2c[n+]3c(n2-c2ccccc2)CCCCC3)cc1,6.31 µM (active),–
CCN1CCN(C2=C(NS(=O)(=O)c3ccc(C)cc3)C(=O)c3ccccc3C2=O)CC1,3.55 µM (active),–
Cc1cc(O)c(C(C)C)cc1N=Cc1ccc(N(C)C)cc1,–,0.592% [at 11.4 µM]
Cc1cc(C)n(-c2nc(Nc3ccccc3C(F)(F)F)nc(-n3nc(C)cc3C)n2)n1,1.78 µM (active),–
COc1cc(C(=O)Oc2cccc(Nc3ncnc4ccccc34)c2)cc(OC)c1OC,3.98 µM (active),–
Cn1c(SCC(=O)Nc2cc(Cl)cc(Cl)c2)nnc1-c1ccc2nonc2c1,–,-10.7% [at 11.4 µM]
CN1C/C(=C/c2cccnc2)C(=O)/C(=C/c2cccnc2)C1,–,-8.05% [at 11.4 µM]
CC(=O)NC(c1ccc(C(C)C)cc1)c1ccc2cccnc2c1O (stereo not given),1.26 µM (active),–
